# Columns and labels:
# Format in all cases: functional
# [1] = biological target: Solute carrier family 2, facilitated glucose transporter member 1 (Homo sapiens) (UniProt P11166); test: ST_JUDE_LEISH: Cytotoxicity at 2uM final concentration against transgenic Leishmania Mexicana promastigotes LmGLUT1 that are glucose transport deficient and complemented with the human glucose transporter GLUT1. Activity is measured by DNA content using SYBR green in vitro
# [2] = biological target: Hexose transporter 1 (Plasmodium falciparum) (UniProt O97467); test: ST_JUDE_LEISH: Cytotoxicity at 2uM final concentration against transgenic Leishmania Mexicana promastigotes LmPfHT that are glucose transport deficient and complemented with the Plasmodium falciparum hexose transporter. Activity is measured by DNA content using SYBR green in vitro
# [3] = biological target: Glucose transporter (Leishmania mexicana) (UniProt O61059); test: ST_JUDE_LEISH: Cytotoxicity at 2uM final concentration against transgenic Leishmania Mexicana promastigotes LmGT2 that are glucose transport deficient and complemented with the L. Mexicana glucose transporter 2. Activity is measured by DNA content using SYBR green in vitro
# Chain of Solute carrier family 2, facilitated glucose transporter member 1 (Homo sapiens) (P11166 whole entry): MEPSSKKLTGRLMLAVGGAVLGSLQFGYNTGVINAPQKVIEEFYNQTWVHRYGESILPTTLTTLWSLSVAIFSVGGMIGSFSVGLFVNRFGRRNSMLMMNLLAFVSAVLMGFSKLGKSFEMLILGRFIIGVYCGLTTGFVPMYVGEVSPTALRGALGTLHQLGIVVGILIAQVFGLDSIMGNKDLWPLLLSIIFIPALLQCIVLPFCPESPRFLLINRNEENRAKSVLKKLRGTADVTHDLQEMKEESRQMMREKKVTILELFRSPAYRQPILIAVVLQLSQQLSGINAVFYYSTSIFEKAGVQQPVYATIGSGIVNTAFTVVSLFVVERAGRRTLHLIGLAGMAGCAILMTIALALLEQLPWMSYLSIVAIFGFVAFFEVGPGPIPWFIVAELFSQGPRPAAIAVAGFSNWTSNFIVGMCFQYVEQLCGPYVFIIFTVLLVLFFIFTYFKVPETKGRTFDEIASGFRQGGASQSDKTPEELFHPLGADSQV
Compound,inhibition [1],inhibition [2],inhibition [3]
CC(=O)c1cccc(NC(=O)N2CCCN(CCCCCNC(=O)/C=C/c3ccc(Cl)c(Cl)c3)CC2)c1,-1.7%,-0.03%,-0.6%
c1ccc(COc2ccccc2COc2ccccc2-c2ccc3cccnc3n2)cc1,0.28%,-0.32%,5.87%
COc1ccc2cc(C=NNc3nc4ccccc4[nH]3)c(Cl)nc2c1,-0.3%,0.04%,1.79%
CCNc1cc(C(=O)N[C@@H](Cc2ccco2)[C@H](O)CNC2CCCCC2)cc(N2CCCCS2(=O)=O)c1,1.99%,2.4%,2.15%
Cc1c(Cl)ccc2c(C(=O)Nc3ccncc3)cc(-c3cccnc3)nc12,-4.52%,-2.06%,-2.1%
CO/C(=C\C=C\c1cc2cc(Cl)c(Cl)cc2[nH]1)C(=O)Nc1ccc(NCCN(C)C)nc1,6.97%,6.98%,2.42%
Nc1nc(N)c2c(ccc3c2ccn3Cc2ccc(OCc3ccccc3)cc2)n1,2.4%,-1.46%,-0.6%
CCOC(=O)C(C(=O)OCC)c1nc(C)ns1,-1.35%,0.58%,0.53%
Cc1cc(NCCC(=O)NCCOc2ccccc2)nc(NCCc2ccccc2)n1,7.78%,5.18%,0.66%
N#Cc1ccccc1C(=O)N(Cc1cncn1Cc1cccc(F)c1)CC1CC1,6.38%,10.2%,8.88%
Cc1cccc(C(=O)Nc2ccnc(N3CCC(N(C)Cc4cccc(O)c4)CC3)c2)c1,2.07%,1.88%,3.02%
Cc1ccccc1Nc1nc(Nc2ccccc2)c2ccccc2n1,38.8%,44%,13%
Cc1cc(C)cc(OCC(O)CN(Cc2cc(Cl)cc(Cl)c2)C(=O)Nc2ccc([N+](=O)[O-])cc2)c1 (centres undefined),4.12%,3.99%,5.26%

# Reference: ChEMBL document CHEMBL3433997, “St. Jude Leishmania screening dataset” (2016)
